# Only some compounds are listed: those with a hit (about 2.2% of all), similar ones and a draw of the others.
# beta cell repl: MIN6 beta-cell proliferation induction | MIN6 cells proliferation, ATPlite luminescence, 48 h; cells starved in 0.2% serum; 100% = growth in 10% serum | AID 2380 | proliferation, % at 10 µM | 330,000 compounds, 0.29% hits;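 active = compounds whose signal lies at least 3.5 SD above the mean of all wells on their plate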
# iPSC survival up: enhancers of human iPSC single-cell survival. survival enhancement, % at 20 µM. AID 602274. hiPSC single-cell survival, ATPlite luminescence; 100% = ROCK inhibitor wells, 0% = DMSO. 360,000 compounds, 0.044% hits; in the data active = survival enhancement above about 18%;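 note: cells exposed to compounds for 16 hours before the ATP read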
# Myeloid diff 2: compounds promoting myeloid differentiation | calls only at 10 µM | 360,000 compounds, 1% hits | ER-HoxA9 myeloid progenitors, lysozyme-GFP differentiation, flow cytometry;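 active = normalized GFP-positive differentiation at or above the plate's own cutoff, the solvent-only control mean plus 3 SD; inconclusive = no clear call, values can overlap the other calls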;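 note: cells exposed to compound for four days before flow analysis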
# ABCB6 inh MLPCN: blocks the human ABCB6 transporter | Q9NP58 | K562-ABCB6 porphyrin accumulation, flow cytometry, 1 h; hits give low values | fluorescence ratio to DMSO, % at 10 µM | 360,000 compounds, 0.19% hits;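 active = fluorescence ratio to DMSO below 75%, the collection mean minus 3 SD; inconclusive = too few cells collected in the well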;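 note: signal is porphyrin accumulated inside mitochondria; lower ratio means ABCB6 inhibition with less porphyrin fluorescence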
# Target sequence (Q9NP58 whole entry, looked up): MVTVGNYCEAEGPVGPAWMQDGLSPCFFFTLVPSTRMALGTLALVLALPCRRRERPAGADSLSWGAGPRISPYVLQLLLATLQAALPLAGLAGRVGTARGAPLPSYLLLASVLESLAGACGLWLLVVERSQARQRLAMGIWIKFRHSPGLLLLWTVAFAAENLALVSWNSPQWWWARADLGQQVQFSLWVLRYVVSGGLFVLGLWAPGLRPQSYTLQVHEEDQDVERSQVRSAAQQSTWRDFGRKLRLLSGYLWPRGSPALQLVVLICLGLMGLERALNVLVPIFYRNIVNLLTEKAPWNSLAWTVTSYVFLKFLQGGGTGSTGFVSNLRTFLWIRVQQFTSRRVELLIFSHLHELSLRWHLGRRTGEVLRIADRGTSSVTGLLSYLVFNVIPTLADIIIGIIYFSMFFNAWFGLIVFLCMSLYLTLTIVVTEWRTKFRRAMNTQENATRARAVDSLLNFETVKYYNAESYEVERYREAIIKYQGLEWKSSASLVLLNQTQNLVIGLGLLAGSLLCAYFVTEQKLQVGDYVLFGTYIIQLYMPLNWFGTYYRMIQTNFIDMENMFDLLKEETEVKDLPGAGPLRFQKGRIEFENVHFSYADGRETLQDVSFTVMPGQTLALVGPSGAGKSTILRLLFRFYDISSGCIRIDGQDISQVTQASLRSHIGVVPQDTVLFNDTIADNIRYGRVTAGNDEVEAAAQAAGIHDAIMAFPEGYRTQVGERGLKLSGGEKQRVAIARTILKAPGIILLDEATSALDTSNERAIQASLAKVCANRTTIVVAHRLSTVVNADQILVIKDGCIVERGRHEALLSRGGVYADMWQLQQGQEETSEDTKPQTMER
# H9c2 protect: protects H9c2 cardiomyocytes from peroxide injury. AID 588492. H2O2 injury protection, ATPLite, 2 h. protection from H2O2 cell death, % at 20 µM. 360,000 compounds, 0.63% hits;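 active = compounds giving at least 50% protection of heart cells from peroxide-induced death in the single-dose screen, raw or plate-pattern-corrected value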
# Hits are given with their value; n = inactive; u = inconclusive; x = not tested or not shown; + = active, no number.
SMILES,beta cell repl,iPSC survival up,Myeloid diff 2,ABCB6 inh MLPCN,H9c2 protect
CCOC(=O)c1c(-c2ccc(C)cc2)csc1NC(=O)/C(C#N)=C/c1ccc(O)c(OC)c1,x,n,+,n,n
CCOC(=O)N1CCN(C(=O)c2ccc3c(Cl)c4c(nc3c2)CCCC4)CC1,n,n,n,n,n
CCOC(=O)CN1C=C(c2ccc3ccccc3n2)C(C[N+](=O)[O-])c2ccccc21 (centres undefined),n,n,+,n,n
O=C(CCc1nc2ccccc2c(=O)[nH]1)Nc1ccc(F)c([N+](=O)[O-])c1,n,n,x,n,50
Cc1ccc(NC(=O)c2ccc(COc3ccccc3[N+](=O)[O-])o2)nc1,n,n,+,n,n
NC(=O)C1=C[C@@H](c2coc3ccccc3c2=O)C[C@@H](OCCCCO)O1,n,n,n,n,n
N#C/C(=C\c1ccc(-c2ccc(F)cc2)o1)C(=O)Nc1nc(-c2cccs2)cs1,n,n,n,n,n
CCc1nnc(NS(=O)(=O)c2ccccc2)s1,n,n,n,n,n
Cc1ccccc1NC(=O)CCC(=O)N/N=C/c1cc([N+](=O)[O-])ccc1O,n,n,n,n,n
COc1ccccc1CN(C(=O)CNC(=O)c1ccco1)C(C(=O)NCC1CCCO1)c1ccccc1 (centres undefined),n,n,n,n,68
C/C(N)=C(/C#N)C(=O)CSc1nc2ccccc2c(=O)n1Cc1ccc(F)cc1,n,n,n,n,n
Cc1ccc(-c2nn3c(C)nnc3c3ccccc23)cc1S(=O)(=O)NC(C)c1ccccc1 (centres undefined),n,n,n,n,91
CN(C)S(=O)(=O)c1ccc(NC(=O)C2CCCN(C(=O)c3ccc(Cl)cc3)C2)cc1 (centres undefined),n,n,n,n,n
CCCCN(C(=O)c1ccc(-c2ccc([N+](=O)[O-])cc2)o1)c1c(N)n(CCCC)c(=O)[nH]c1=O,n,n,x,n,n
CC(C)C12CN3CC(C(C)C)(CN(C1)C3c1ccccc1O)C2=O (centres undefined),n,21,n,n,n
O=C1Nc2cnc(Cl)nc2Nc2ccccc21,x,n,n,n,56
Cc1cc(C(F)(F)F)c(C#N)c(SCC(=O)Nc2nc3cc(Br)ccc3s2)n1,n,n,+,n,n
N#Cc1nc(-c2cccs2)oc1NCc1ccccc1,n,n,n,n,n
Cc1ccc(C(=O)CSc2nc(-c3ccccc3)ccc2C#N)cc1,n,n,+,n,n
O=C(NNC1=NCCC1)c1ccc(Br)cc1,n,n,n,n,n
Cc1ccc(CCN2CC(C(=O)NCCCN3CCCCCC3)CC2=O)cc1 (centres undefined),n,22,n,n,n
O=C1C2C(c3ccccc3)CC=CC2[C@H](c2ccoc2)N1Cc1ccccc1 (some centres undefined),n,n,n,n,n
CCN(C[C@H]1N[C@@](C)(C(=O)OC)[C@H]2C(=O)N(Cc3ccccc3)C(=O)[C@@H]12)C(=O)COC,n,n,n,n,n
CC(=O)OCCNc1cc(Sc2nc3ccccc3[nH]2)c2nonc2c1[N+](=O)[O-],x,n,+,n,n
CCOc1ccc(N(CC(=O)N/N=C/c2ccccn2)S(=O)(=O)c2ccc(Cl)cc2)cc1,n,n,n,n,56
SMILES,beta cell repl,iPSC survival up,Myeloid diff 2,ABCB6 inh MLPCN,H9c2 protect
CCOC(=O)C1=C(CSc2nc(-c3ccccc3)ccc2C#N)OC(N)=C(C#N)C1c1cccnc1 (centres undefined),n,n,+,n,n
Cc1nn(Cc2ccc(C(=O)NN)cc2)c(C)c1Cl,n,n,n,n,n
O=C(Nc1ccccc1C(=O)Nc1ccccc1C(=O)NCc1ccco1)c1ccco1,n,n,n,n,52
S=c1[nH]cc(Oc2ccc(Cl)cc2Cl)c(=S)[nH]1,x,n,n,n,n
CCCCn1c(N)c(NCCC(C)C)c(=O)[nH]c1=O,x,n,n,n,n
Cc1cccc(OCc2nc3ccccc3c(=O)n2N)c1,n,n,n,n,n
N#C/C(=C\c1ccc(O)c(O)c1)C(=O)N1CCc2ccccc21,n,n,n,n,77
Cc1ccc(C(=O)Nc2cc(Cl)ccc2OC(=O)c2ccc(C)cc2)cc1,n,x,x,x,x
Oc1ccccc1O,n,n,n,n,66
O=C(N/N=C/c1ccncc1)c1cccc(S(=O)(=O)Nc2ccc(Cl)cc2)c1,n,n,+,n,n
CC(NC(=O)COc1ncnc2cc([N+](=O)[O-])ccc12)c1ccccc1 (centres undefined),n,n,n,n,n
CCN(C[C@H]1N[C@@](CC)(C(=O)OC)[C@H]2C(=O)N(Cc3ccccc3)C(=O)[C@@H]12)C(=O)c1ccc(C(C)(C)C)cc1,n,n,n,n,63
CC1NC(C)(C)Cc2c1ccc1ccccc21 (centres undefined),n,n,n,n,n
COc1ccccc1CNc1ncccc1[N+](=O)[O-],n,n,n,n,n
COc1cccc(-c2cnc3c(NC=O)cc(-c4cccc(C(=O)N(C)C)c4)cn23)c1,x,n,n,n,58
CCN(Cc1nc2ccccc2c(=O)[nH]1)Cc1nc2ccsc2c(=O)[nH]1,n,n,n,n,n
Cn1c(=O)c2c(nc(SCCN3CCOCC3)n2Cc2ccc(Cl)cc2)n(C)c1=O,x,n,n,n,64
CCN1/C(=C/c2ccc3ccccc3[n+]2CCCS(=O)(=O)[O-])C=Cc2cc(C)ccc21,x,n,n,n,n
COc1cccc(-c2nnc(NC(=O)c3ccc(S(=O)(=O)N4CC(C)OC(C)C4)cc3)o2)c1 (centres undefined),n,n,+,n,56
Cc1ccc(NC(=O)CCC(=O)N/N=C/c2cc([N+](=O)[O-])ccc2O)cc1,n,n,n,n,64
Cc1sc2nc(CSc3nc4ccccc4c(=O)n3CCCN3CCOCC3)[nH]c(=O)c2c1C,n,n,+,n,n
COc1ccc(C(=O)Nc2nccs2)cc1[N+](=O)[O-],n,n,n,n,n
Cc1csc2nc(COC(=O)CNC(=O)c3ccc(Cl)cc3)cc(=O)n12,n,n,n,n,n
CC1=CCC(C(=O)O)C(C(=O)Nc2nc3ccc(S(C)(=O)=O)cc3s2)C1 (centres undefined),n,n,+,n,n
COc1ccc(Cn2cccc(NC(=O)Nc3ccc(F)cc3)c2=O)cc1,n,n,n,n,n
SMILES,beta cell repl,iPSC survival up,Myeloid diff 2,ABCB6 inh MLPCN,H9c2 protect
COc1cc(/C=C2/SC(=S)N(Cc3ccccc3)C2=O)cc(Cl)c1O,x,n,+,n,n
COCCCNc1nc2c(c(=O)n(Cc3cccc(Br)c3)c(=O)n2C)n1C,n,n,n,n,n
CCOc1nc(N2CCOCC2)nc(N2CCOCC2)n1,n,n,+,n,n
COc1ccc(-n2c(C)nnc2SCC(=O)NC2CC2)cc1,n,n,n,n,n
N#C/C(=C/c1ccc(-c2ccc(S(N)(=O)=O)cc2)o1)c1nc2ccccc2s1,n,n,+,n,n
Cc1c(C(c2ccccc2O)c2c(C)n(C)n(-c3ccccc3)c2=O)c(=O)n(-c2ccccc2)n1C,n,n,+,n,n
